# Assay outcomes deposited in PubChem by Broad Institute.
# EWS-Fli inh – EWS/Fli-driven NR0B1 reporter inhibitors, primary screen, A673 cells, NR0B1 luciferase, luminescence, MLPCN library; inhibition, % at 12.6 µM; viability-normalised; 0.67% of 350,000 active;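 active means mean inhibition of at least 50% after viability correction, with every replicate also passing that limit; inconclusive means mean reaches 50% but only one of two replicates passes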;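 further: firefly luciferase signal divided by Alamar Blue viability fluorescence both relative to DMSO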
# MITF TRPM1 inh – inhibitors of MITF-dependent TRPM1 promoter reporter, primary screen, cell-based, SK-MEL-5, single point, luciferase; SK-MEL-5 TRPM1 promoter luciferase, 24 h; inhibition, % at 12.5 µM; 0.83% of 330,000 active;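 active means mean inhibition across replicates of 60% or more, whatever share of single replicates reaches that level; inconclusive means some that reach 60%, reason not given; inactive means mean inhibition across replicates below 60%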
# PAX8 inh HTS – inhibitors of PAX8-driven TPO luciferase reporter, primary screen, RMG-I cells, single concentration. SteadyGlo, 24 h. inhibition, % at 12.6 µM. 1.2% of 360,000 active. AID 652154, 2013;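 active means mean replicate inhibition at least 60% with every replicate also reaching 60%; inconclusive means only one of the two criteria is met; inactive means mean below 60% and not all replicates reaching 60%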;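 further: luciferase light reporting Pax8 driven TPO promoter activity; plate controls were median of neutral control wells for no effect and mitoxantrone controls for full effect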
# esBAF inh – Bmi1 luciferase reporter increase in mESCs, primary screen, esBAF inhibitor project, mouse ES cells, Bmi1 luciferase knock-in, single point | 24 h; 100% = twice the neutral-well signal | reporter increase, % at 12.5 µM | 2% of 350,000 active; in the data active means activation above about 40%; inconclusive means no clear call, values can overlap the other calls;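 further: 0% = median of the plate's neutral control wells and 100% = double that signal; a rise in the Bmi1 reporter signal indicates esBAF inhibition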
# Wnt act – Wnt/beta-catenin pathway activators, primary screen, cell-based, plate reader, single point. Wnt/beta-catenin reporter cell assay, activator. activation, % at 9.35 µM. 1.2% of 300,000 active; in the data active means activation above about 30%, passing the limit was not always enough; inconclusive means no clear call, values can overlap the other calls;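 further: 0% = neutral control wells and 100% = positive control wells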
# MITF TRPM1 HTS – activators of MITF-driven TRPM1 promoter reporter, primary screen, cell-based, SK-MEL-5, luciferase, single point | SK-MEL-5 TRPM1-promoter luciferase, 24 h; % of positive control, neutral wells = 0 | activation, % at 12.5 µM | 0.75% of 300,000 active;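 active means mean activation of at least 80% with every replicate also reaching 80%; inconclusive means mean reaches 80% but some replicate falls short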;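 further: 0% = neutral control wells and 100% = parthenolide positive control wells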
# The depositor's hits bear a star; ? = inconclusive; / = not tested or not shown; ! = a repeat was not active. In the library only some 4% were active in any assay of this set; here they are far more common.
SMILES,EWS-Fli inh,MITF TRPM1 inh,PAX8 inh HTS,esBAF inh,Wnt act,MITF TRPM1 HTS
CO[C@@H]1CN(C)C(=O)c2ccc(NC(=O)Nc3cccc(Cl)c3)cc2OC[C@H](C)N(C(=O)Nc2c(C)noc2C)C[C@H]1C,31.1,/,9.4,/,/,/
O=C(Nc1ccc(Oc2ccccc2)cc1)C1CCCO1 (stereo not drawn),/,-74.6,/,51.6*,/,79.9
CN(C(=O)c1ccco1)c1nnc(-c2ccc(F)cc2)s1,-47.2,-96.1,-122.1,57.9*,7.3,100.1*
NC(=O)c1nnn(-c2ccccc2)c1N,1.6,5.5,9.7,3.3,0.2,3.2
Cc1ccc(NC2=C(NC(=O)c3ccccc3)C(=O)c3ccccc3C2=O)cc1Cl,3.8,66.5*,21.9,/,3.2,-65.6
COCC(=O)N1[C@H](CO)[C@@H]2c3ccccc3N(C(=O)Nc3ccccc3F)C[C@@H]21,-22.4,/,-62.8,8.7,/,/
COC(=O)Cc1[nH]n(-c2nc3ccccc3s2)c(=O)c1C(C)=Nc1ccc(Cl)cc1,5.7,79.5*,-99.8,/,18.5,-79.0
CC1=Nc2cc(C(=O)NCCCOC(C)C)ccc2Sc2ccccc21,45.1,27.8,15.8,/,1.4,-24.9
COc1ccc(C(=O)Nc2cccc(/C=C/c3nc4ccccc4c(=O)[nH]3)c2)cc1,8.0,31.9,63.8*,/,-21.9,-32.2
C[C@@H](O)C#Cc1ccc2c(c1)O[C@H](CN(C)CC1CC1)[C@@H](C)CN([C@@H](C)CO)S2(=O)=O,2.9,/,/,4.0,/,/
O=C1NC(c2ccccc2Cl)=N/C1=C/c1ccco1,-77.2,-64.5,-34.9,/,52.7*,66.6
COc1ccc(OCc2cc(C(=O)N3C[C@H]4CC[C@H]3C4)no2)c(Cl)c1,-79.3,-79.1,-176.5,61.3*,14.5,83.6*
COc1ccc(NC(=O)Nc2ccc3c(c2)C(=O)N([C@@H](C)CO)C[C@@H](C)[C@H](CN(C)S(=O)(=O)c2ccccc2)OCCCC[C@@H](C)O3)cc1,-0.1,/,-12.9,13.0,/,/
CCNCc1ccccc1OCc1ccccc1,-2.5,-4.2,-1.5,/,0.3,4.7
CC(=O)OCCCN1c2ccccc2Nc2nnc(-c3ccccc3)cc21,/,-103.5,/,?,/,98.4*
COc1ccccc1NC(=O)COc1ccc(Br)cc1CO,/,-21.3,/,19.7,/,/
COc1ccc(C(C)=O)c(OC(=O)c2ccc(OC)c(OC)c2)c1,/,10.8,-10.6,-5.5,-0.5,/
O=C(Nc1ccc2ccccc2c1)c1ccc(Br)o1,-93.3,-19.8,-145.9,36.2,27.8,20.8
CCCCn1c(=N)n(CC(=O)O)c2ccccc21,1.6,-35.3,1.2,/,-1.1,13.8
Nc1c2ccccc2nc2ccccc12,44.8,84.0*,-12.3,5.9,69.3*!,-83.1
COc1ccc(NC(=S)Nc2cc(C)ccn2)c(OC)c1,/,-29.0,/,67.6*,/,25.0
O=C(C1CC1)N1CC[C@@H]2[C@@H](CO)Nc3ccc(C#Cc4ccc(F)cc4)cc3[C@@H]21,5.9,/,4.2,-3.1,/,/
CN1C(=O)c2cc(NC(=O)Cc3cccs3)ccc2OC[C@@H]2O[C@@H](CC(=O)NCc3ccc(-c4ccccc4)cc3)CC[C@H]21,70.9*,/,66.2*,-10.5,/,/
N/C(=N\OC(=O)C1CCCCC1)c1cccc(Br)c1,/,-104.5,/,44.6*,/,108.2*
Oc1ccc(/C=N/Nc2ncc(Cl)cc2Cl)cc1,-52.0,-89.6,-128.6,44.3*,19.8,87.9*
SMILES,EWS-Fli inh,MITF TRPM1 inh,PAX8 inh HTS,esBAF inh,Wnt act,MITF TRPM1 HTS
O=C(Cc1ccc(N2CCNC2=O)cc1)N1CCCC(Nc2cccc(F)c2)C1 (stereo not drawn),54.6*,32.0,16.3,-27.5,-6.2,-31.1
C[C@H]1CN([C@@H](C)CO)S(=O)(=O)c2ccc(C#Cc3ccccc3F)cc2O[C@@H]1CN(C)CC1CCOCC1,-2.6,/,89.9*,-6.9,/,/
COc1ccc(-c2ccc3c(c2)[C@@H]2[C@@H](CCN2C(=O)NC2CCCCC2)[C@@H](CO)N3C)cc1,-3.8,/,84.8*,-0.2,/,/
COc1ccc(CN(C)C[C@H]2Oc3ccc(NS(C)(=O)=O)cc3CC(=O)N([C@@H](C)CO)C[C@H]2C)cc1,-9.1,/,15.1,-4.3,/,/
C[C@@H]1CCCCO[C@@H](CN(C)C(=O)Nc2ccccc2)[C@@H](C)CN([C@@H](C)CO)C(=O)c2cc(NS(=O)(=O)c3ccc(F)cc3)ccc2O1,/,/,6.9,/,/,/
Cc1cccc(NC(=S)NC(=O)C2CC2)c1,/,-2.7,/,22.4,/,1.3
O=C(Nc1cccc(/C=C/c2nc3ccccc3c(=O)[nH]2)c1)c1ccccc1Cl,-76.2,-65.3,-34.5,79.5*,17.1,64.6
CC[C@@H](C(=O)[C@@H](C)[C@@H](O)[C@H](C)CCc1ccc(C)c(O)c1C(=O)O)[C@H]1O[C@](CC)([C@H]2CC[C@](O)(CC)[C@H](C)O2)C[C@@H]1C,26.2,40.4,103.8*,-22.0,-26.9,-36.0
CCCCn1c(=O)[nH]c(=O)c2c1nc(Cn1ncc(Cl)c(Cl)c1=O)n2CCC,45.6,92.1*,96.9*,-52.1,-16.6,-92.4
Cc1cc(Cl)ccc1OCCCC(=O)N1CCCCC1,/,-96.8,/,60.5*,/,99.7*
O=C(C[C@@H]1C[C@@H]2c3cc(NS(=O)(=O)c4ccc(F)cc4)ccc3O[C@@H]2[C@H](CO)O1)NCC1CC1,12.5,/,-9.1,4.3,/,/
C[C@H]1CN([C@@H](C)CO)C(=O)c2cccc(NC(=O)Nc3cccc4ccccc34)c2O[C@H]1CN(C)S(=O)(=O)c1cn(C)cn1,-12.5,/,/,-1.2,/,/
COc1ccc(/C=C/C(=O)Nc2cc(=O)n(C)c(=O)n2C)cc1,/,-34.5,-14.8,/,/,38.8
CCN(C)c1ccc(/C=N\n2nnnc2N)cc1,/,-21.1,-66.6,/,/,27.8
CCCC1=Nc2cc(C(=O)NCCCOCC)ccc2Sc2ccccc21,/,72.5*,99.0*,/,/,-72.1
CC1CCCN(c2nc3ccsc3c(=O)s2)C1 (stereo not drawn),/,-66.6,-184.6,/,52.5*,72.9
CC(=O)Nc1ccc(-c2ccnc3c2CC(C)(C(=O)NCc2ccco2)O3)cc1 (stereo not drawn),54.1*,/,39.9,-5.5,-0.9,/
COc1ccc(C(=O)Nc2ccc3nc4n(c(=O)c3c2)CCCCC4)cc1OC,-42.5,/,-17.7,19.5,1.7,/
